The nature of assay [1]: liver-stage malaria parasite growth inhibition, primary screen, cell-based, HepG2, luciferase luminescence, HepG2 viability (AID 624349; in the data active = parasite load remaining mostly below about 12%, no sharp cut-off; inactive = mostly above about 10%;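 note: 100% = mean of DMSO negative control wells on the same plate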). The note with it: P. berghei liver stage in HepG2, luciferase luminescence, concentration not given here; parasite load remaining: stronger effect = lower value; viability: measured here: HepG2 viability without parasites.
The subject of assay [2] is Hepatitis C virus NS3 helicase. The assay can be described thus: HCV NS3 helicase inhibitors, primary screen, biochemical, fluorescence polarization, NIH Clinical Collection (AID 743270). As to conditions: NS3 helicase binding to Cy5-dT15 DNA, stronger effect = higher value, concentration not given here.
The target of assay [3] is Single-stranded DNA-binding protein (Escherichia coli (strain K12)) (UniProt P0AGE0). The assay can be described thus: E. coli SSB displacement from DNA, counter-screen for HCV NS3 helicase inhibitor project, biochemical, fluorescence polarization, NIH Clinical Collection (AID 743271; in the data active = inhibition above about 28%). The note with it: stronger effect = higher value, concentration not given here. For orientation: The purpose of a counterscreen is to sort out artefacts and off-target activity.

The nature of assay [4]: fluorescence interference in NS3h assay format, artefact control for HCV NS3 helicase inhibitor project, biochemical, NIH Clinical Collection (AID 743272).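 Note: HCV NS3 helicase with a Cy5 labelled single stranded DNA probe.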 As to conditions: fluorescence interference counterscreen, stronger effect = lower value.
In assay [5] the test system is Neuropilin-2 / VEGF-C interaction (human). The experiment in a line: inhibitors of NRP2–VEGF-C binding, biochemical, microplate binding format, z-score (AID 743281). The note with it: microplate NRP2/VEGF-C binding assay; stronger effect = lower value.
A short description of assay [6]: stimulators of nuclear beta-catenin in C2C12, primary screen, imaging, WNT3A-conditioned medium, mouse C2C12, NPC library (AID 1117326; in the data active = nuclear beta-catenin stimulation mostly above about 4.2%, no sharp cut-off; inactive = mostly below about 10%). The note with it: stronger effect = higher value.
Assay [7] can be described thus: stimulators of insulin release from INS-1E, primary screen, cell-based, 5 mM glucose, NPC library (AID 1117329;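 active = compound raises insulin release from rat beta cells at 5 mM glucose, no numeric limit stated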). The note with it: rat INS-1E insulin secretion, at 10 µM, stronger effect = higher value.
Assay [8] can be described thus: growth inhibition of GSK3B-pretreated HCT116 cells – cell-based, CellTiter-Glo, 0.2 to 20 µM (AID 1117336;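 active = compounds lowering colon cancer cell viability after pretreatment blocking the GSK3B kinase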). The note with it: HCT116 viability after GSK3B inhibitor, at 20 µM, stronger effect = higher value.
Assay [9] in a line: inhibition of endothelial tube formation, primary screen, imaging, VEGF stimulated, CD31 staining, tube area, NPC library (AID 1117340;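 active = compound that reduces growth-factor-driven endothelial tube area in a mixed cell culture, no cutoff stated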). The note with it: VEGF-stimulated ADSC/ECFC co-culture, at 10 µM, stronger effect = higher value.
Assay [10] in a line: glucagon-like peptide 1 release enhancers, primary assay, NCI-H716 cell line, NPC library (AID 1117341;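 active = compound raises GLP1 secretion from the human gut endocrine cells, with no numeric limit stated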). As to conditions: NCI-H716 cells, at 10 µM, stronger effect = higher value.
A short description of assay [11]: HCT116 colon cancer cell growth inhibition, primary screen, CellTiter-Glo luminescence, NPC library (AID 1117342;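 active = compounds that lower survival of HCT116 colon cancer cells in the luminescence readout, no numeric limit stated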). The note with it: at 20 µM (top of the series). (ATP-based viability assays read luminescence as a measure of living cells.)
Assay [12] can be described thus: CellTiter-Glo luminescent readout of SW480 viability loss, NPC library primary (AID 1117343;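 active = compounds that lower viability of the colon cancer cells in the luminescence readout, with no numeric limit stated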). The note with it: CellTiter-Glo luminescence; at 20 µM (top of the series).
Assay [13] is described as follows: decreased DLD-1 cellular survival, CellTiter-Glo luminescent readout, NPC compound collection, primary HTS (AID 1117346;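 active = compounds that lower survival of DLD-1 colon cancer cells in the luminescence readout, no cutoff given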). As to conditions: DLD-1 viability, CellTiter-Glo luminescence; at 20 µM (top of the series).
The nature of assay [14]: Cy5 fluorescence interference with SSB-bound oligo, artefact control for HCV NS3 helicase inhibitor project, biochemical, NIH Clinical Collection, E. coli SSB (AID 743268).
Assay [15] is described as follows: kinase inhibitors against Plasmodium liver-stage infection, cell-based, known kinase inhibitor set, luminescence, hepatoma host viability (AID 624392).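 Note: infected cells incubated roughly two days before readout.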 The note with it: Plasmodium liver stage in hepatoma cells, luciferase luminescence, concentration not given here; liver cell % of control: measured here: host liver cell viability; parasite % of control: stronger effect = lower value.

For assay [16], the system named is Hepatitis C virus NS3 helicase. The assay can be described thus: HCV NS3 helicase inhibitors, primary screen, biochemical, fluorescence polarization, LOPAC1280 library (AID 687035; in the data active = inhibition above about 37%). The note with it: Purified HCV NS3 helicase, Cy5-dT15 ssDNA binding fluorescence polarization; stronger effect = higher value; concentration not given here. (In general: Polarisation of emitted light reports the rotation of a fluorescent probe.)

Assay [17] in a line: Cy5 fluorescence quenching or enhancement artefacts, artefact control for HCV NS3 helicase inhibitor project, biochemical, LOPAC1280 (AID 687037). The note with it: Cy5-DNA-NS3h complex fluorescence interference counterscreen.

Values joined by “and” are separate entries in the source; they are usually repeats but may differ in a detail not shown here. Identical values can stand only once. Active and inactive are the calls of the source. Unless noted, the rule behind the calls is not given here.

Take `CC(C)(C)NC(=O)[C@@H]1CN(Cc2cccnc2)CCN1C[C@@H](O)C[C@@H](Cc1ccccc1)C(=O)N[C@H]1c2ccccc2C[C@H]1O`: the parasite load remaining in assay [1] was 83.6% (inactive). Besides, the viability (usually a read-out of living cells in per cent, often relative to untreated cells) in assay [1] came to 71%. For the same molecule, the inhibition (commonly the drop in the measured response relative to a control, in per cent) is -1.19% (inactive) in assay [2] and 1.44% (inactive) in [3]. Besides, in assay [4], the fluorescence ratio is 1.02 (inactive). For the same molecule, the z-score in [5] is 0.687 (inactive). Also, the nuclear beta-catenin stimulation was 1.8% (inactive) in [6] (at 10 µM) and 1.7% in assay [6] (stimulation, at 2 µM). Moreover, in assay [7], the insulin secretion stimulation is 6.7% (inactive). Besides, the viability decrease in [8] is -0.8% (inactive). Further, the tube area decrease in [9] was 7.2% (inactive). The GLP1 secretion stimulation in [10] is 4.1% (inactive). The inhibition of viability in [11] was 10% (inactive). The viability decrease (inhibition) in assay [12] is -7.5% (inactive); in [13], -9.3% (inactive).

On to `CCc1oc2ccccc2c1C(=O)c1cc(Br)c(O)c(Br)c1`, for which the viability in assay [1] is 118% and 76% and 66.9%. Besides, the fluorescence ratio in [14] is 0.92 (inactive); in assay [4] it was 0.93 (inactive). Besides, the inhibition was -2.84% (inactive) in assay [2] and 9.06% (inactive) in [3]. For the same molecule, in assay [5], the z-score is 0.212 (inactive). For the same molecule, the nuclear beta-catenin stimulation was 5.3% (inactive) in assay [6] (at 10 µM) and 4.6% in [6] (stimulation, at 2 µM). In addition, in [7], the insulin secretion stimulation was 4.6% (inactive). The viability decrease in [8] was 116% (active). Also, in [9], the tube area decrease is 101% (active). Further, in assay [10], the GLP1 secretion stimulation was 21.4% (active). The inhibition of viability in assay [11] was 124% (active). The viability decrease (inhibition) in assay [12] is 154% (active); in [13], 101% (active).

For `COc1cc2c(N3CCN(C(=O)Nc4ccc(OC(C)C)cc4)CC3)ncnc2cc1OCCCN1CCCCC1`, the liver cell % of control in [15] was 61.6% and 84.6% and 95.9%. For the same molecule, the parasite % of control in [15] is 32.5% (inactive) and 57.6% (inactive) and 55.2% (inactive). The nuclear beta-catenin stimulation in assay [6] (at 10 µM) is 1.7% (inactive); in assay [6] (stimulation, at 2 µM), -1.8%. The insulin secretion stimulation in [7] is 7% (inactive). In addition, in assay [8], the viability decrease was 75.1% (active). The tube area decrease in assay [9] was 11% (inactive). Moreover, in assay [10], the GLP1 secretion stimulation is 11.5% (inactive). Further, the inhibition of viability in assay [11] was 93.9% (active). The viability decrease (inhibition) in assay [12] is 38.5% (inactive); in assay [13] it was 10.1% (inactive).

In the case of `CC(C)NCC(O)COc1ccc(CCOCC2CC2)cc1` (configuration not stated), the inhibition in [16] was -6% (inactive); in assay [2], 5.94% (inactive); in [3], 3.75% (inactive). Also, in assay [17], the fluorescence ratio (interference) was 0.9 (inactive). The fluorescence ratio in [14] was 1.03 (inactive); in assay [4], 0.95 (inactive). Also, in [5], the z-score was -0.0183 (inactive). The nuclear beta-catenin stimulation in [6] (at 10 µM) was 3.6% (inactive); in [6] (stimulation, at 2 µM) it was 3.7%. In addition, in assay [7], the insulin secretion stimulation was -1.4% (inactive). Also, the viability decrease in assay [8] was -6.1% (inactive). Also, the tube area decrease in assay [9] was 26% (inactive). For the same molecule, the GLP1 secretion stimulation in [10] was 1.9% (inactive). Moreover, in [11], the inhibition of viability is 14.2% (inactive). The viability decrease (inhibition) in assay [12] was 10.9% (inactive); in assay [13] it was 2.1% (inactive).

As to `COC(=O)C1=C(C)NC(C)=C(C(=O)OCC(C)C)C1c1ccccc1[N+](=O)[O-]` (configuration not stated), the fluorescence ratio is 0.95 (inactive) in [14] and 0.91 (inactive) in assay [4]. In addition, the inhibition in assay [2] is 4.36% (inactive); in assay [3] it was -0.87% (inactive). Also, in assay [5], the z-score was -0.886 (inactive). The nuclear beta-catenin stimulation in assay [6] (at 10 µM) was 6% (inactive); in [6] (stimulation, at 2 µM), 3.3%. Besides, the insulin secretion stimulation in assay [7] was 1.25% (inactive). The viability decrease in assay [8] was 102% (active). Besides, in assay [9], the tube area decrease was 15.6% (inactive). Besides, in assay [10], the GLP1 secretion stimulation was 1.3% (inactive). Moreover, in assay [11], the inhibition of viability was 97.8% (active). Moreover, the viability decrease (inhibition) in assay [12] is 122% (active); in assay [13] it was 86.2% (active).

Turning to `COc1ccccc1OCC(O)CN1CCN(CC(=O)Nc2c(C)cccc2C)CC1` (configuration not stated), the inhibition is -7% (inactive) in assay [16], -3.56% (inactive) in assay [2] and -4.72% (inactive) in [3]. For the same molecule, the fluorescence ratio (interference) in assay [17] was 0.9 (inactive). For the same molecule, the values for the fluorescence ratio in assay [14] and in [4] were 1.02 (inactive) and 0.9 (inactive), respectively. Further, the z-score in [5] is 0.514 (inactive). The nuclear beta-catenin stimulation in [6] (at 10 µM) is 2.5% (inactive); in [6] (stimulation, at 2 µM) it was 1.4%. Besides, the insulin secretion stimulation in assay [7] is 0.8% (inactive). The viability decrease in [8] is -14.5% (inactive). Also, the tube area decrease in assay [9] was 0.2% (inactive). For the same molecule, in assay [10], the GLP1 secretion stimulation was 2.2% (inactive). Further, the inhibition of viability in assay [11] is 9.23% (inactive). In addition, the viability decrease (inhibition) in assay [12] is -16.2% (inactive); in assay [13], -14.6% (inactive).

The values are drawn from PubChem BioAssay.
